Data on 5 molecules can be found in PubChem BioAssay.

Molecules are shown by their SMILES. The source made the active and inactive calls.

Experiment [1] in a line: optical density shifts of acrAB sulA E. coli – strain DRC41, OD650, 48 h, E. coli filamentation inducer project, primary screen (AID 1152).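 Also: E. coli MC1000 strain DRC41 lacking acrAB efflux pump and sulA.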 The note with it: higher = more signal, called active from +8 up or from −8 down.
Experiment [2] in a line: probe aLefty1 binding on compound microarray – biochemical, small-molecule microarray, 635/667 nm fluorescence, primary screen (AID 1153).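 Also: score merges spot fluorescence with signal-to-noise ratio from the scanned slide images.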 The note with it: higher = more signal.
The nature of experiment [3]: plasmodial surface anion channel blockers, osmotic lysis – cell-based, P. falciparum Indochina, OD700, 1 h, primary screen (AID 1154). The note with it: P. falciparum Indochina infected RBC osmotic lysis, higher = more signal, called active from +8 up or from −8 down.
Experiment [4] is described as follows: plasmodial surface anion channel blockers, osmotic lysis – cell-based, P. falciparum Indochina, OD700, 2 h, primary screen (AID 1155).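 Also: lysis reports solute entry through the parasite surface anion channel PSAC.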 The conditions noted are these: P. falciparum Indochina infected erythrocytes, higher = more signal, called active from +8 up or from −8 down.
Experiment [5] in a line: changes in parasitized red cell lysis, either direction – P. falciparum Indochina, OD700, 3 h, PSAC antagonist project, primary screen (AID 1156). The note with it: P. falciparum-infected erythrocytes, osmotic lysis, higher = more signal, called active from +8 up or from −8 down.
Experiment [6] is described as follows: plasmodial surface anion channel blockers, osmotic lysis – cell-based, P. falciparum Indochina, OD700, 18 h, primary screen (AID 1157). The note with it: P. falciparum Indochina infected erythrocytes, osmotic lysis OD700, 18 h; higher = more signal, called active from +8 up or from −8 down.
Experiment [7] in a line: S6 kinase pathway phospho-S6 level changes – cell-based, A549, cytoblot, luminescence, serum-stimulated, primary screen (AID 1158).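 Also: serum-stimulated A549 lung adenocarcinoma cells; signal is phosphorylated S6 detected by cytoblot immunostaining with HRP secondary.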 The note with it: 5 h, higher = more signal.
The target of experiment [8] is NADPH oxidase 2 (Homo sapiens) (UniProt P04839). In words: compounds shifting NOX2 Amplex Red fluorescence – cell-based, HEK293-NOX2, PMA-stimulated, NOX inhibitor project, primary screen (AID 1159). Also: test concentration not given here. The conditions noted are these: 45 min, higher = more signal, called active from +8 up or from −8 down.
The target of experiment [9] is NADPH oxidase 4 (Homo sapiens) (UniProt Q9NPH5). Put plainly: compounds shifting NOX4 Amplex Red fluorescence – cell-based, HEK293-NOX4, tetracycline-induced, NOX inhibitor project, primary screen (AID 1160). The conditions noted are these: HEK293-NOX4, Amplex Red H2O2 fluorescence, 45 min; higher = more signal, called active from +8 up or from −8 down.
Experiment [10] deals with NADPH oxidase 5 (Homo sapiens) (UniProt Q96PH1). In words: compounds shifting NOX5 Amplex Red fluorescence – cell-based, HEK293-NOX5, NOX inhibitor project, primary screen (AID 1161). The conditions noted are these: HEK293-NOX5, ionomycin, 45 min, higher = more signal.
Experiment [11] is described as follows: compound effects on lung adenocarcinoma cell viability – A549, calcein-AM fluorescence, 48 h, basal, profiling panel (AID 1162). Also: test concentration not given here. The note with it: higher = more signal.
Experiment [12] is described as follows: compound effects on differentiated 3T3-L1 adipocyte viability – cell-based, 3T3-L1 adipocytes, calcein-AM fluorescence, 48 h, basal, profiling panel (AID 1163). Also: test concentration not given here. The conditions noted are these: 3T3-L1 adipocytes viability, higher = more signal.
Experiment [13] is described as follows: compound effects on hepatocellular carcinoma cell viability – HepG2, calcein-AM fluorescence, 48 h, basal, profiling panel (AID 1164). Also: test concentration not given here. The note with it: higher = more signal.
A short description of experiment [14]: compound effects on multiple myeloma cell viability – MM1S, calcein-AM fluorescence, 48 h, basal, profiling panel (AID 1165).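 Also: viability of MM1S multiple myeloma cells under basal unstimulated conditions; test concentration not given here.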 The note with it: higher = more signal.
Experiment [15] is described as follows: calcein-AM signal in unstimulated myeloma cells – cell-based, calcein-AM fluorescence, 48 h, PK04 Diversity Set, profiling panel (AID 1166).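 Also: cells grown under basal conditions without added stimulus; test concentration not given here.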 The conditions noted are these: RPMI8226 myeloma viability, higher = more signal.
The nature of experiment [16]: JC-1 mitochondrial signal, unstimulated HepG2 cells – cell-based, JC-1 fluorescence, 24 h, 100 nL compound, profiling panel (AID 1167). Also: test concentration not given here. The conditions noted are these: HepG2 mitochondrial potential, higher = more signal.
Experiment [17] can be described thus: JC-1 mitochondrial signal, unstimulated adipocytes – cell-based, JC-1 fluorescence, 3T3-L1 adipocytes, 24 h, 100 nL compound, profiling panel (AID 1168). Also: test concentration not given here. The note with it: JC-1 mitochondrial fluorescence, higher = more signal, called active from +8 up or from −8 down.
The nature of experiment [18]: JC-1 mitochondrial signal, unstimulated myeloma cells – cell-based, JC-1 fluorescence, RPMI8226, 24 h, 100 nL compound, profiling panel (AID 1169). Also: test concentration not given here. The conditions noted are these: JC-1 mitochondrial potential fluorescence, higher = more signal.
Experiment [19] in a line: JC-1 mitochondrial signal, unstimulated MM1S myeloma – cell-based, JC-1 fluorescence, 24 h, 100 nL compound, profiling panel (AID 1170). Also: test concentration not given here. The note with it: MM1S mitochondrial potential, higher = more signal.
Experiment [20] in a line: resazurin metabolic signal in A549 cells – cell-based, resazurin fluorescence, 24 h, PK04 Diversity Set, profiling panel (AID 1171). Also: test concentration not given here. The note with it: A549 viability, higher = more signal, called active from +8 up or from −8 down. (Alamar Blue is a resazurin reagent that responds to reducing activity.)

Chain of NADPH oxidase 2 (Homo sapiens) (P04839 whole entry, looked up): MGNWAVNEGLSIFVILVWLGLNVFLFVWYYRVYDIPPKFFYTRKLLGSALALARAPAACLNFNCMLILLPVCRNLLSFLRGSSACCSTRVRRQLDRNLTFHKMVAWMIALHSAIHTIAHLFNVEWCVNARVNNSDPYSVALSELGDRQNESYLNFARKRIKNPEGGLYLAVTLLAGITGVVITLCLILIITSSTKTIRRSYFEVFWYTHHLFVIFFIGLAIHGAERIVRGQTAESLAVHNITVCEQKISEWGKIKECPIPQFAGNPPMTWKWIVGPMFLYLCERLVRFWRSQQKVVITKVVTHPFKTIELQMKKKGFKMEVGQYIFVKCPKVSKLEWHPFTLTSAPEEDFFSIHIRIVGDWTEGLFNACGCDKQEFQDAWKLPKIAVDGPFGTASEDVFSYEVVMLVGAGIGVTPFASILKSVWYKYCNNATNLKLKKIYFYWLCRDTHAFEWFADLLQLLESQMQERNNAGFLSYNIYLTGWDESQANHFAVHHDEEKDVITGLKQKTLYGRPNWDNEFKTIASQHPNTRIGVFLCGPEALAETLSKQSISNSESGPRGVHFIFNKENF
Chain of NADPH oxidase 5 (Homo sapiens) (Q96PH1 whole entry, looked up): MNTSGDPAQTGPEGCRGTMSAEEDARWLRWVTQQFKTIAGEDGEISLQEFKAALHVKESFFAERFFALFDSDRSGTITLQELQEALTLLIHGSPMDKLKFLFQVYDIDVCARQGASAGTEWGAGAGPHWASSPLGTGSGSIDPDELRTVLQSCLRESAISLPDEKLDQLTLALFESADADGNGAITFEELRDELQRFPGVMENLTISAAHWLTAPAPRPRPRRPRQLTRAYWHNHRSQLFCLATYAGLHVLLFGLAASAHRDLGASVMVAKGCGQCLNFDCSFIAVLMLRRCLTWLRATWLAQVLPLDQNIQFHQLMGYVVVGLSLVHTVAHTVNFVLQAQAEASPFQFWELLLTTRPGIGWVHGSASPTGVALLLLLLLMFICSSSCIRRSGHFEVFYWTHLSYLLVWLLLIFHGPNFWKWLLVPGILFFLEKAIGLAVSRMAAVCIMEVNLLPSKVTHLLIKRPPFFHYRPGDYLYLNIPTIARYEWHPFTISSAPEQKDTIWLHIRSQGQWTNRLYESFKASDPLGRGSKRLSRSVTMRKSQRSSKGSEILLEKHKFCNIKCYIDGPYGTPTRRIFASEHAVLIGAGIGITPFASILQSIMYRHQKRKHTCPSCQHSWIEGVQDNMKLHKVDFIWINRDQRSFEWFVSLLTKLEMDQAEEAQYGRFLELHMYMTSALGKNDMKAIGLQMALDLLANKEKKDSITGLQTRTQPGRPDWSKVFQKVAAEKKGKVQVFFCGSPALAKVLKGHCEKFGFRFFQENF
Chain of NADPH oxidase 4 (Homo sapiens) (Q9NPH5 whole entry, looked up): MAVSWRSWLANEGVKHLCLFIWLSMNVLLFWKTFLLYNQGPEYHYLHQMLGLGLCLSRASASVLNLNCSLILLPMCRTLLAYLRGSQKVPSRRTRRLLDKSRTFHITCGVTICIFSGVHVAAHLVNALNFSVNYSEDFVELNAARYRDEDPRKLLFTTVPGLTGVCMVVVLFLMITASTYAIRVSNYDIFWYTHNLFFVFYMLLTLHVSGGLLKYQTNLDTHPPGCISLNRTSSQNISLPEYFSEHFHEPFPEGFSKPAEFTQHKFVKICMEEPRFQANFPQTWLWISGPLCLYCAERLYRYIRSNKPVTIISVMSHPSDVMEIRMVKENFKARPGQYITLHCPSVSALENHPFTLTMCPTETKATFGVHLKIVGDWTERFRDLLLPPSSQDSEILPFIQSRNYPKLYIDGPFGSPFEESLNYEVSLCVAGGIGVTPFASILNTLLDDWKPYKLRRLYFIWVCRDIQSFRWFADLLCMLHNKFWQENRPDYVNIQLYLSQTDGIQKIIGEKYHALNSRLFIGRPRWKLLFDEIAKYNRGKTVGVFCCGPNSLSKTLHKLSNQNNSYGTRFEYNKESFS

For the molecule `CC(C)CON=C1C[C@@H](O)[C@@H](O)[C@@H]2[C@@H]3C(=O)N(Cc4ccc5c(c4)OCO5)C(=O)[C@@H]3CC[C@H]12`, the z-score is -0.135 (inactive) in [1]; 1.22 (inactive) in experiment [3]; 0.32 (inactive) in experiment [4]; 0.337 (inactive) in [5]; 0.108 (inactive) in experiment [6]; -0.27 in [7]. Besides, the z-score is -0.378 (inactive) in experiment [8]; 1.02 (inactive) in experiment [9]; -0.146 in experiment [10]; -0.223 in experiment [11]; -0.503 in [12]; -0.479 in experiment [13]. Moreover, the z-score in [14] is 0.119; in experiment [15] it was -1.15; in [16], 0.174; in [17], -0.589 (inactive); in [18], 0.704; in experiment [19], -0.146. Moreover, the z-score in experiment [20] was 0.56 (inactive). This molecule displayed a composite z-score in [2] of -0.198.

As for `C#CCCCON=C1C[C@@H](O)[C@@H](O)[C@@H]2[C@@H]3C(=O)N(c4ccc(F)cc4F)C(=O)[C@@H]3CC[C@H]12`, the z-score was -1.41 (inactive) in [1]; 1.04 (inactive) in experiment [3]; -1.22 (inactive) in [4]; 1.13 (inactive) in [5]; -1.41 (inactive) in experiment [6]; 0.27 in [7]. The z-score in [8] was -0.76 (inactive); in [9] it was 0.615 (inactive); in experiment [10], 0.306; in experiment [11], 1.14; in [12], -0.0377; in experiment [13], -0.123. The z-score in experiment [14] was 0.324; in experiment [15] it was 0.116; in experiment [16] it was 0.769; in experiment [17], -0.229 (inactive); in experiment [18], -0.0797; in experiment [19], -1.25. The z-score in [20] is 0.705 (inactive). For the same molecule, the composite z-score in experiment [2] was -0.193.

Regarding `COC(=O)CC=C[C@H](C)[C@@H](OCc1cccc(Br)c1)[C@@H](C)[C@H](OC)C1CCCCC1`, the z-score is -0.533 (inactive) in experiment [1]; 1.82 (inactive) in [3]; 0.675 (inactive) in [4]; -0.0293 (inactive) in [5]; 0.686 (inactive) in [6]; 0.433 in experiment [7]. Further, the z-score was -0.453 (inactive) in [8]; 0.286 (inactive) in experiment [9]; 0.664 in [10]; 0.836 in experiment [11]; 0.128 in experiment [12]; 1.21 in experiment [13]. The z-score in experiment [14] is -2.16; in [15], -0.474; in experiment [16], 0.918; in experiment [17], 0.831 (inactive); in [18] it was 0.00209; in experiment [19], -0.324. Further, in experiment [20], the z-score was 0.0303 (inactive). Besides, in experiment [2], the composite z-score is -0.333.

For `CC(C)CON=C1C[C@@H](O)[C@@H](O)[C@@H]2[C@@H]3C(=O)N(c4ccc(F)cc4F)C(=O)[C@@H]3CC[C@H]12`, the z-score in [1] is -0.619 (inactive); in [3], 1.17 (inactive); in experiment [4], -0.996 (inactive); in [5], 0.12 (inactive); in experiment [6], -1.09 (inactive); in [7] it was -0.0969. Besides, the z-score was -1.13 (inactive) in experiment [8]; 0.632 (inactive) in experiment [9]; 0.178 in [10]; 0.0042 in experiment [11]; -0.934 in experiment [12]; -0.222 in experiment [13]. Besides, the z-score in [14] was 0.597; in experiment [15], -0.567; in experiment [16], 0.861; in experiment [17] it was -0.131 (inactive); in [18] it was 0.541; in experiment [19], -1. The z-score in [20] was 0.495 (inactive). This molecule registered a composite z-score in experiment [2] of 0.144.

Turning to `C#CCCCON=C1C[C@@H](O)[C@@H](O)[C@@H]2[C@@H]3C(=O)N(c4cccc(Oc5ccccc5)c4)C(=O)[C@@H]3CC[C@H]12`, the z-score was 0.496 (inactive) in [1]; 1.7 (inactive) in [3]; 0.977 (inactive) in experiment [4]; 0.773 (inactive) in [5]; 0.232 (inactive) in experiment [6]; -0.203 in experiment [7]. Also, the z-score in experiment [8] was -0.683 (inactive); in [9] it was 0.186 (inactive); in experiment [10], -0.676; in [11] it was 1.08; in experiment [12] it was 0.139; in experiment [13], 0.411. The z-score in experiment [14] is 0.632; in [15], 0.116; in experiment [16], 0.862; in experiment [17] it was 0.57 (inactive); in experiment [18] it was -0.263; in [19], -1.29. Moreover, the z-score in experiment [20] was 0.19 (inactive). For the same molecule, the composite z-score in experiment [2] came to 0.042.
